{"source": "PubChem BioAssay AID540332", "about": "(The Scripps Research Institute Molecular Screening Center, 2011)", "system": "Rolipram", "test": "selectivity profile across receptors and CYP450s – biochemical, Ricerca HitProfilingScreen, CYP450, set 2, selectivity assay for S1P4 agonist project, profiling panel (AID 540332)", "conditions": "at 30 µM; stronger effect = higher value", "note": "A number with no mark means an inactive call. The rule behind the calls is not given here."}
{"smiles": "COCCN=C1S/C(=C\\c2cc(C)n(-c3ccc(F)cc3F)c2C)C(=O)N1C", "values": [{"measurement": "inhibition", "result": 15, "unit": "%"}]}
